In the library only some 19% were active in any assay of this set; here they are far more common.
DT40 TDP1 CPT – DT40-hTDP1 cell growth loss with CPT. 420,000 tested, 12% active. chicken DT40 Tdp1-/-;hTDP1 cells + 20 nM CPT, ATP luminescence, 48 h. AID 686979. Potency, µM (top dose mostly 46.2 µM), for the others: at the top dose activity change, negative = growth inhibition, usual class: inhibitors; also: potency is read from the fitted curve at half-maximal effect; nearly all actives have a fitted effect of over 55% in size
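Cell growth measured by CellTiter-Glo luminescence after a minimum 48 h, 37 C compound exposure with 20 nM CPT in Tdp1-knockout DT40 cells stably expressing hTDP1, seeded 400/well; qHTS titration format.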
HT1080-NT tox – kills 2HG-producing HT-1080-NT fibrosarcoma cells. HT-1080-NT fibrosarcoma viability, CellTiter-Glo ATP luminescence, 48 h. Potency, µM (highest dose often 46.1 µM), for the others: top-dose activity, negative = less viability, usual class: cytotoxic. 360,000 tested, 1.6% active;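 also: NT is the 2HG producing partner of a matched IDH1 knockdown line; potency is read from the fitted curve at half-maximal effect; 0% = DMSO-treated cells and -100% = media-only wells without cells; nearly all actives have a fitted effect of over 55% in size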
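750 cells/well, RPMI + 5% FBS; 2 h settle, compound pin-transfer, 48 h at 37 degrees C. CellTiter-Glo 10 min RT, luminescence. Normalized to DMSO and media-only wells.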
DT40 TDP1 no CPT – qHTS for Inhibitors of human tyrosyl-DNA phosphodiesterase 1 (TDP1): qHTS in cells in absence of CPT. AID 686978, 2013. DT40 Tdp1-/- hTDP1 cells, no CPT, ATP luminescence, 48 h. Potency, µM (doses to about 46.2 µM), for the others: at the highest dose activity change, negative = growth inhibition, usual class: inhibitors. 420,000 tested, 15% active; also: potency is read from the fitted curve at half-maximal effect; nearly all actives have a fitted effect of over 55% in size
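Seeded 400 DT40-hTDP1 cells/well (vehicle DMSO, no 20 nM CPT); pinned compounds; ≥48 hr at 37 °C; CellTiter-Glo luminescence as viability measure.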
ELG1 repair inh – ELG1-dependent DNA repair inhibition; AID 504467; HEK293T ELG1-luciferase reporter, luminescence, 16 h; DNA damage induced by 5-fluorouridine; Potency, µM (doses to about 46.1 µM), inactives show top-dose activity change, negative = inhibition, most hits filed as inhibitors; 330,000 tested, 2.3% active; also: potency is read from the fitted curve at half-maximal effect; nearly all actives have a fitted effect of over 55% in size
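Step one: seed 2,000 cells per well. Step two: pin-transfer compound or DMSO alongside 5-fluorouridine. Step three: incubate 16 hr, 37 °C, 5% CO2. Step four: add ONE-Glo, wait 30 min, read luminescence.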
IL-1B inflam inh – inhibitors of inflammasome signaling (IL-1 beta secretion) | THP-1 LPS/ATP IL-1B secretion, AlphaLISA, 16 h; hits give low values | activity change, % at 57.5 µM | 360,000 tested, 4.7% active | AID 743279; in the data active = activity change below about -50%; inconclusive = mostly about -30% to -49%
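Secreted IL-1B measured by AlphaLISA bead assay after 16 h compound exposure of THP-1 cells; compounds (final up to 57.5 uM) added 1 h before LPS (250 ng/mL) and ATP (1.25 mM) stimulation; lower signal means less secretion.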
HT1080 IDH1KD tx – kills HT-1080 cells with IDH1 knockdown; HT-1080 IDH1 knockdown viability, ATP luminescence, 48 h; Potency, µM (highest dose often 46.1 µM), for the others: top-dose activity, negative = toxicity, usual class: cytotoxic; 360,000 tested, 2% active; AID 686971;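 also: potency is read from the fitted curve at half-maximal effect; 0% = DMSO wells and -100% = cell-free medium wells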
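Using the IDH1-knockdown HT-1080 line run in the same batch and compound series as the NT line, viability after 48 h at 37 °C was determined by CellTiter-Glo luminescence and expressed as % activity.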
* hit, by the source's call; ? = inconclusive; · = no result shown. Unless noted, calls follow the shape of the dose curve; as a rule, active = well fitted curve in the direction sought with a large enough effect; inconclusive = small, poorly fitted or top-dose-only effect, or another doubt; inactive = no such curve, though single readings can be large; an effect the other way counts as inactive or inconclusive. Unless noted, % is scaled to controls: 0 for no effect and ±100 for the full control effect.

SMILES	DT40 TDP1 CPT	HT1080-NT tox	DT40 TDP1 no CPT	ELG1 repair inh	IL-1B inflam inh	HT1080 IDH1KD tx
NC(Cc1ccc(Cl)cc1)c1csc(Nc2ncccn2)n1 (configuration not stated)	3.7µM*	18µM*	4.1µM*	·	?	5.8µM*
COc1ccc(CCNCc2ccc(C)s2)cc1OC	1%	-2%	-15%	-1%	-23	-3%
COc1ccccc1CN1CCCC2(CCN(C(=O)Oc3ccccc3)CC2)C1	9%	·	-18%	·	·	·
CN(C)C(=O)On1c(-c2ccccc2)nc2ccc(Cl)cc21	?	-9%	29µM*	13%	-21	0%
C[C@H](CO)N1C[C@H](C)[C@@H](CN(C)Cc2ccccc2)Oc2c(NC(=O)c3ccncc3)cccc2C1=O	?	4%	23µM*	?	20	6%
Cc1ccc(-c2csc(NC(CO)c3nc4ccccc4n3CCOCCO)n2)cc1 (configuration not stated)	?	-2%	23µM*	·	40	-3%
CCN1CCN(C(=O)COc2ccc(S(=O)(=O)NC(C)C)cc2)CC1	-8%	16%	-4%	4%	28	6%
Cc1ccc(NC2=NCCCS2)c(C)c1C	-9%	-4%	?	-18%	-11	-14%
CCCC(=O)Nc1ccc(N2CCN(CC)CC2)c(Cl)c1	3%	2%	?	-1%	15	3%
O=c1c2ccccc2nc(/C=C\c2ccccc2[N+](=O)[O-])n1-c1ccccc1O	?	?	23µM*	?	-98*	?
Cc1ccc(CN2C(=O)CN=C(c3ccccc3)c3ccccc32)cc1	-25%	8%	?	-8%	-8	1%
CCOc1cc2c(cc1OCC)-n1cccc1C(c1ccc(F)c(OC)c1)NC2 (configuration not stated)	?	-5%	?	?	?	0%
COc1ccc(C(=O)OC2CC3CCC(C2)[N+]3(C)[O-])cc1OC (configuration not stated)	-1%	2%	12%	-1%	14	2%
COc1ccc2c(c1O)-c1c(OC)c(OC)cc3c1[C@@H](C2)N(C)CC3	-17%	·	-4%	·	·	·
COc1ccc(-c2n(-c3ccccn3)c3ccccc3[n+]2-c2ccccn2)cc1	13µM*	8%	13µM*	?	0	2%
[Cl-].[Cl-].[Hg+2]	0.75µM*	·	0.34µM*	·	·	·
Oc1ccccc1-[n+]1c(-c2ccccc2)cc(-c2ccccc2)cc1-c1ccccc1	1.3µM*	15µM*	2.3µM*	?	?	?
c1ccc2c(c1)CSc1ccccc1N2	-13%	-22%	?	·	-65*	-18%
CC(C)c1oc(=O)cc2c1[C@@H](O)[C@H]1OC(=O)[C@@]3(C)CC[C@@H](O)[C@@]2(C)C13 (some centres not stated)	5.8µM*	?	5.2µM*	-24%	62	?
COc1ccc(NC2=NCC(C)S2)cc1 (configuration not stated)	16%	23%	11%	-2%	-15	1%
CC(C)c1ccc(N(C(=O)c2csnn2)C(C(=O)NC2CCCC2)c2ccncc2)cc1 (configuration not stated)	-4%	-5%	-16%	?	-1	-1%
C[C@]12CC[C@@H](O)CC1=CCC1C2CC[C@@]2(C)C1CC[C@@H]2N (some centres not stated)	?	7%	21µM*	9%	12	14%
COc1ccc(NC(=O)Nc2ccc3c(c2)C(=O)N([C@H](C)CO)C[C@H](C)[C@@H](CN(C)S(=O)(=O)c2ccc(F)cc2)O3)cc1	?	3%	?	-24%	-4	-4%
C=C(C)[C@H]1Cc2c(ccc3c2O[C@@H]2COc4cc(OC)c(OC)cc4[C@@H]2C3=O)O1	0.24µM*	·	0.24µM*	·	·	·
O=C(Nc1ccccc1)N1CC[C@@]2(CCCN(C(=O)Oc3ccccc3)C2)C1	5%	·	-11%	·	·	·
SMILES	DT40 TDP1 CPT	HT1080-NT tox	DT40 TDP1 no CPT	ELG1 repair inh	IL-1B inflam inh	HT1080 IDH1KD tx
CNC(=O)Oc1ccc2c(c1)[C@]1(C)CCN(C)C1N2C (some centres not stated)	-26%	24%	-2%	1%	-11	-5%
Cc1oc2ccc(O)c(CN3CCCCCC3)c2c1C(=O)Nc1cccc(Cl)c1C	3.7µM*	·	5.8µM*	·	·	·
COC(=O)C1=C(c2ccc(Cl)c(C(F)(F)F)c2)C[C@@H]2CC[C@H]1N2C	?	0%	-13%	14%	-17	0%
O=C(NN1C(=O)C2C3C=CC(C4CC34)C2C1=O)c1ccc(Br)cc1 (configuration not stated)	11%	5%	-13%	?	0	1%
CC1=CC2OC3CC4OC(=O)C=CC=CC(C(C)O)OCC(O)C5(C)OC5C(=O)OCC2(CC1O)C4(C)C31CO1 (configuration not stated)	0.092µM*	0.37µM*	0.15µM*	·	-117*	·
O=C(NC1CCCCC1)N1Cc2cc(-c3cccc(F)c3)ccc2-n2nncc2C1	-26%	-2%	?	·	?	-5%
CC(C)C[C@H]1C(=O)N2CCC[C@H]2[C@]2(O)O[C@](NC(=O)[C@@H]3C=C4c5cccc6[nH]cc(c56)C[C@H]4N(C)C3)(C(C)C)C(=O)N12	21µM*	-28%	16µM*	-9%	-2	-14%
O=C1NC(=O)C(CCc2ccncc2)(Cc2cccc(Cl)c2Cl)C(=O)N1c1ccc(Br)cc1 (configuration not stated)	4.6µM*	16µM*	5.8µM*	16µM*	26	8.2µM*
CCC1(c2ccc(N)cc2)CCC(=O)NC1=O (configuration not stated)	-12%	?	-8%	·	32	10%
COC(=O)C1=C(c2ccc(-c3ccccc3)c(F)c2)C[C@@H]2CC[C@H]1N2C(=O)N1CCOCC1	1.2µM*	-8%	1.3µM*	-4%	?	-6%
O=C1C2CCN(CC2)C1Cc1ccccc1O (configuration not stated)	-3%	?	-22%	-1%	-4	9%

Bioassay records (PubChem BioAssay)
